Gal4-VP16 FLuc: VP16 counterscreen qHTS for inhibitors of ROR gamma transcriptional activity; Drosophila S2 Gal4-VP16 UAS-luciferase, luminescence, 20 h; Potency, µM (highest dose often 53.6 µM), for inactives: at the top dose activity, negative = inhibition, most hits filed as inhibitors; actives 3.5% (n = 310,000);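 note: Gal4-VP16 expression switched on by copper sulfate through the metallothionein promoter; nearly all actives have a fitted effect of over 50% in size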
TDP1 cell CPT: qHTS for Inhibitors of human tyrosyl-DNA phosphodiesterase 1 (TDP1): qHTS in cells in presence of CPT | Potency, µM (highest dose often 46.2 µM), for inactives: top-dose activity change, negative = growth inhibition, most hits filed as inhibitors | actives 12% (n = 420,000) | chicken DT40 Tdp1-/-;hTDP1 cells + 20 nM CPT, ATP luminescence, 48 h | AID 686979, 2013; note: nearly all actives have a fitted effect of over 55% in size
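Chicken DT40 Tdp1-/- cells stably complemented with human TDP1 were seeded at 400 cells/well in medium containing 20 nM camptothecin, exposed to pin-transferred compounds, and grown at 37 °C for at least 48 hr. Viability was read as ATP luminescence.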
ELG1 DNA repair: qHTS screen for small molecules that inhibit ELG1-dependent DNA repair in human embryonic kidney (HEK293T) cells expressing luciferase-tagged ELG1 | HEK293T ELG1-luciferase reporter, luminescence, 16 h; DNA damage induced by 5-fluorouridine | Potency, µM (top dose mostly 46.1 µM), without a hit: top-dose activity change, negative = inhibition, actives largely listed as inhibitors | actives 2.3% (n = 330,000) | AID 504467, 2011; note: nearly all actives have a fitted effect of over 55% in size
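Cells (2,000 per well) received 5-fluorouridine plus test compound or DMSO and were incubated 16 hr at 37 °C, 5% CO2. Luciferase activity was read by luminescence 30 min after ONE-Glo addition; signal suppression marked inhibition of damage-induced ELG1 function.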
RORg inh: qHTS for inhibitors of ROR gamma transcriptional activity. AID 2551, 2010. Drosophila S2 Gal4-RORgamma UAS-luciferase reporter, 20 h. actives 5.4% (n = 310,000). Nuclear receptor ROR-gamma (Mus musculus), P51450. Potency, µM (top dose mostly 53.6 µM), for the others: top-dose activity change, negative = inhibition, usual class: inhibitors; note: nearly all actives have a fitted effect of over 60% in size
Target sequence (P51450 whole entry, looked up, the tested form may be a part): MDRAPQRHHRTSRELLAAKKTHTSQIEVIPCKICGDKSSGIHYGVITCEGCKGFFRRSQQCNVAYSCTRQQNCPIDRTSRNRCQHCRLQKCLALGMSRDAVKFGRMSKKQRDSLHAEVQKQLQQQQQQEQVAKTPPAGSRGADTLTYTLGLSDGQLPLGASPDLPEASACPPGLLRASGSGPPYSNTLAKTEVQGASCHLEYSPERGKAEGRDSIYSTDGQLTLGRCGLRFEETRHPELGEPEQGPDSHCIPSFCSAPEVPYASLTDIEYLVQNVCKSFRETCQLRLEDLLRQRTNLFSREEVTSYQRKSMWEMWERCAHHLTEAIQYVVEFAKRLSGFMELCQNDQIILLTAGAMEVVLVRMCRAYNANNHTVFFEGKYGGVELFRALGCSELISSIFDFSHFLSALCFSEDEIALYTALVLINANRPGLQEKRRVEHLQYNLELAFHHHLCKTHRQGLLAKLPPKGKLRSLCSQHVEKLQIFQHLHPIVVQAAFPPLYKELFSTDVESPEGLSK
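Drosophila Schneider cells stably carrying a metallothionein-driven Gal4 DBD–ROR gamma fusion and a UAS-Photinus luciferase reporter were exposed to compound for 1 hr, then induced with copper sulfate (700 uM final) for 20 hr at ambient temperature before luminescence reading.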
DT40 TDP1 no CPT: qHTS for Inhibitors of human tyrosyl-DNA phosphodiesterase 1 (TDP1): qHTS in cells in absence of CPT. DT40 Tdp1-/- hTDP1 cells, no CPT, ATP luminescence, 48 h. Potency, µM (doses to about 46.2 µM), without a hit: at the top dose activity change, negative = growth inhibition, actives largely listed as inhibitors. actives 15% (n = 420,000). AID 686978, 2013; note: nearly all actives have a fitted effect of over 55% in size
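A cellular qHTS used chicken DT40 cells lacking endogenous Tdp1 but carrying stably transfected human TDP1. Compounds were applied without camptothecin, and cell growth kinetics were judged by ATP-dependent luminescence after ≥48 hr.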
12-LOX inh: Primary qHTS assay for inhibitors of human arachidonate 12S-lipoxygenase (ALOX12): Round 2. Potency, µM (doses to about 108 µM), inactives show top-dose activity change, negative = inhibition, actives largely listed as inhibitors. actives 1.1% (n = 580,000). purified 12hLO, xylenol orange hydroperoxide absorbance. Polyunsaturated fatty acid lipoxygenase ALOX12 (Homo sapiens), P18054
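Purified human 12hLO (150 nM final) in 25 mM Hepes, 0.01% Triton X-100, pH 7.0 was preincubated 15 min at room temperature with compound. Then 40 uM arachidonic acid was added, 30 min. Hydroperoxide was read by Fe-XO absorbance ratio 573/405 nm.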
Starred values were filed as active, the others as inactive; [ ] = remark or other dose. Rows were chosen to be rich in hits. Some 15% of all compounds tested hit in one or more screens of this group. Calls come from the whole dose curve; as a rule, active = well fitted curve in the direction sought with a large enough effect; inconclusive = small, poorly fitted or top-dose-only effect, or another doubt; inactive = no such curve, though single readings can be large; an effect the other way counts as inactive or inconclusive. % is set by controls: 0 for no effect and ±100 for the full control effect; potency is the fitted concentration of half-maximal effect.

COc1ccc(Cc2nc3ccccc3n2CC(=O)N/N=C/c2ccccc2)cc1OC was read as Gal4-VP16 FLuc -7.9%, TDP1 cell CPT inconclusive, ELG1 DNA repair -20.4%, RORg inh 1.8%, DT40 TDP1 no CPT inconclusive and 12-LOX inh -15.2%.
Screening CCCN(C(=O)C1CCCN(c2ncnc3c2nc2n3CCCCC2)C1)c1ccc(F)cc1 (stereo not drawn) returned Gal4-VP16 FLuc 11.8%, TDP1 cell CPT 18.4µM*, ELG1 DNA repair -18.4%, RORg inh 36.1%, DT40 TDP1 no CPT 20.6µM* and 12-LOX inh 0.1%.
Screening CN(CC(=O)N1CCCC1)c1nc(-c2ccccc2)nc2ccccc12 returned 12-LOX inh 12.7%.
For COc1cccc(N/C(N)=N/c2nc(C(F)(F)F)cc(=O)[nH]2)c1 the results were Gal4-VP16 FLuc inconclusive, TDP1 cell CPT 10.3µM*, ELG1 DNA repair inconclusive, RORg inh -5.9%, DT40 TDP1 no CPT inconclusive and 12-LOX inh 18.1%.
CCOC(=O)CSc1nc2c(c(=O)[nH]1)C(C)(CC)Cc1ccccc1-2 (stereo not drawn) was read as Gal4-VP16 FLuc 7.0%, TDP1 cell CPT inconclusive, ELG1 DNA repair -8.7%, RORg inh -10.6%, DT40 TDP1 no CPT 16.4µM* and 12-LOX inh 1.8%.
`Cc1cccc(C)c1OCCNC(=O)c1ccc2ccccc2n1` gave Gal4-VP16 FLuc 16.3%[10 µM], TDP1 cell CPT 20.6µM*, ELG1 DNA repair inconclusive, RORg inh 9.2%, DT40 TDP1 no CPT 16.4µM* and 12-LOX inh -13.4%.
Screening CNC(=O)c1ccc(Nc2nnc(-c3ccc(C)c(S(=O)(=O)NCC4CCCO4)c3)c3ccccc23)cc1 (stereo not drawn) returned Gal4-VP16 FLuc 8.2%, TDP1 cell CPT 25.9µM*, ELG1 DNA repair inconclusive, RORg inh 9.8%, DT40 TDP1 no CPT 13µM* and 12-LOX inh 1.6%.
Screening CC(C(=O)N1CCc2ccccc21)N1CCN(S(=O)(=O)c2ccc3c(c2)OCCCO3)CC1 (stereo not drawn) returned TDP1 cell CPT inconclusive, DT40 TDP1 no CPT inconclusive and 12-LOX inh 4.4%.
`CCOc1ccc(CCNC(=O)c2cnc(C)cn2)cc1OCC` gave Gal4-VP16 FLuc 0.6%, TDP1 cell CPT -20.2%, ELG1 DNA repair 1.6%, RORg inh 16.2% and DT40 TDP1 no CPT 1.2%.
For O=C(Nc1ccccc1)c1ccc(-c2ccccc2Cl)o1 the results were Gal4-VP16 FLuc -7.1%, TDP1 cell CPT 20.6µM*, ELG1 DNA repair inconclusive, RORg inh -15.2%, DT40 TDP1 no CPT 18.4µM* and 12-LOX inh inconclusive.
For COc1ccc(CCNC(=O)c2ccc(Br)cc2)cc1 the results were Gal4-VP16 FLuc 7.0%, TDP1 cell CPT -11.3%, ELG1 DNA repair 12.9%, RORg inh 4.6%, DT40 TDP1 no CPT -20.7% and 12-LOX inh 260.2%.
Screening O=C(NC1CCCCC1)c1ccc(-c2cn[nH]c2)c2ccoc12 returned TDP1 cell CPT 23.1µM*, DT40 TDP1 no CPT 16.4µM* and 12-LOX inh -6.5%.
For O=C(c1cc(F)ccc1Cl)N1CCC2(CC1)N(c1ccccc1)C(=O)CS2(=O)=O the results were 12-LOX inh 25.8%.
`O=C(Cc1ccc(Cl)cc1Cl)N1CCN(c2ccccc2O)CC1` gave 12-LOX inh 39.8µM*.
Screening Cc1ccc(F)cc1C(=O)N1CCCC(c2cc(C(=O)Nc3ccccc3Cl)no2)C1 (stereo not drawn) returned TDP1 cell CPT inconclusive, DT40 TDP1 no CPT 20.6µM* and 12-LOX inh -15.0%.
CCn1nc(C(=O)Nc2ccc(Cl)c(S(=O)(=O)N3CCOCC3)c2)c2ccccc2c1=O was read as TDP1 cell CPT inconclusive, ELG1 DNA repair inconclusive, DT40 TDP1 no CPT 16.4µM* and 12-LOX inh 25.0%.
For COc1ccc(C2=CC(c3ccc(OC)c(OC)c3)NC(=S)N2)cc1 (stereo not drawn) the results were Gal4-VP16 FLuc 1.0%, TDP1 cell CPT -21.7%, ELG1 DNA repair -14.3%, RORg inh inconclusive, DT40 TDP1 no CPT -16.2% and 12-LOX inh inconclusive.
`Cc1cccc(NC(=O)C2CCN(c3nc4ccccc4o3)CC2)c1C` gave 12-LOX inh -16.8%.
`COc1ccc(-c2cc(=O)oc3c(C)c(O)ccc23)cc1` gave Gal4-VP16 FLuc 5.1%, TDP1 cell CPT 7.31µM*, ELG1 DNA repair 8.2µM*, RORg inh 12.1%, DT40 TDP1 no CPT 3.26µM* and 12-LOX inh 0.0%.
Cc1ccc(CN2C(=O)C(O)(c3c[nH]c4ccccc34)c3cc(Cl)ccc32)cc1 (stereo not drawn) was read as TDP1 cell CPT inconclusive, DT40 TDP1 no CPT 23.1µM* and 12-LOX inh inconclusive.
Screening Nc1c(Br)cc(/C=C/c2ccnc3ccccc23)cc1Br returned TDP1 cell CPT inconclusive and DT40 TDP1 no CPT 10µM*.
For COC(=O)CSc1nnc(-c2ccc(OC)cc2OC)o1 the results were Gal4-VP16 FLuc -7.5%[0.365 µM], TDP1 cell CPT -20.4%, ELG1 DNA repair 16.3%, RORg inh inconclusive, DT40 TDP1 no CPT -8.3% and 12-LOX inh -22.9%.
Screening CC(c1ccco1)N(C(=O)C12CC3CC(CC(C3)C1)C2)c1ccccn1 (stereo not drawn) returned Gal4-VP16 FLuc -14.8%, TDP1 cell CPT 20.6µM*, ELG1 DNA repair -7.9%, RORg inh 4.1%, DT40 TDP1 no CPT inconclusive and 12-LOX inh inconclusive.
For Cc1ccc(CN2C(=O)NC3(CCN(C(=O)c4ccc(C(C)(C)C)cc4)C3)C2=O)cc1 (stereo not drawn) the results were 12-LOX inh -13.2%.
`CC1(C)CC2CC(C)(CN2S(=O)(=O)c2cccc(N)c2)C1` (stereo not drawn) gave Gal4-VP16 FLuc 7.2%, TDP1 cell CPT inconclusive, ELG1 DNA repair -6.3%, RORg inh inconclusive, DT40 TDP1 no CPT inconclusive and 12-LOX inh -9.3%.
`CCOC1OC(COC(C)=O)C(OC(C)=O)C(OC(C)=O)C1NC(C)=O` (stereo not drawn) gave 12-LOX inh 6.6%.
